Reference: PubChem BioAssay AID624093 (National Center for Advancing Translational Sciences (NCATS), 2012)
Results filed as inconclusive are left out. Calls of active or inactive are those of the source. Calls follow the shape of the dose curve; as a rule, active = well fitted inhibition curve with a large enough effect; inconclusive = small, poorly fitted or top-dose-only effect; inactive = flat fitted curve, though single readings scatter.

target: Dual specificity tyrosine-phosphorylation-regulated kinase 1A (Homo sapiens) (UniProt Q13627); test: Confirmation Assay for Inhibitors of Dyrk1a (Kinase-Glo Assay): KU probe; conditions: Kinase-Glo ATP luminescence; series mostly up to 76.9 µM; activity, negative = inhibition: at the top concentration
Method in brief: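 Luminescent Kinase-Glo read-out of ATP left after a 2 h room-temperature reaction of 5nM Dyrk1A with 2uM ATP and 8uM DYRKtide. Buffer: 25mM Tris-HCl pH 7.5, 10mM MgCl2, 0.5mM EGTA, 5mM cysteine, 0.01% Triton X-100.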

Q: With `c1nc(NC[C@@H]2CCCO2)c2cc(-c3ccc4c(c3)OCO4)ccc2n1` as the compound, how does the Potency read?
A: Its Potency is 130 nM (active).

Q: `COc1cccc(-c2ccnc(NCc3ccc(Cl)cc3)n2)c1` was tested. Which Potency did it give?
A: Its Potency is 7330 nM (active).

Q: Which “activity, negative = inhibition” value does the source give for `Brc1ccc(CNc2ccnc(-c3ccc4c(c3)OCO4)n2)cc1Br` here?
A: Its value is -10.1% (inactive).

Q: How did the Potency turn out when `c1cncc(CNc2nccc(-c3ccc4[nH]ncc4c3)n2)c1` was run?
A: The Potency was 146 nM (active).

Q: For `c1cncc(CNc2nccc(-c3ccc4c(c3)OCO4)n2)c1`, which Potency is on record?
A: Its Potency is 36.8 nM (active).

Q: With `c1cncc(CNc2cc(-c3ccc4c(c3)OCO4)ncn2)c1` as the compound, how does the Potency read?
A: The Potency was 16400 nM (active).

Q: How did the “activity, negative = inhibition” value turn out when `O=C(Nc1ccnc(-c2ccc3c(c2)OCO3)n1)c1ccncn1` was run?
A: The value was -15.6% (inactive).
